Experimental data from the OligoGym collection.

target: ITFG1; assay: pooled miR-30 sensor sort-seq; sequence = guide strand; details: shRNA
Also: reference of the scale not given here.

| Sequence | sensor-assay potency score (higher = more potent) |
| --- | --- |
| TATCAATGCACTGTGATTCTTG | 0.396 |
| TTTTTCTCTATCATCTGCTTTC | -0.602 |
| TTTATCTTCACAGCCTGGCAGT | -0.637 |
| TATACATGATATAAGGTCCAGG | -0.949 |
| TAGATCACCATTGAAATCCATA | -0.916 |
| TTCGTATAGATTTTTCTCCAGA | -0.843 |
| TAACTTTAACAAAATAAGCATC | -1.35 |
| TAATGTTTGATTTTGTCCCCAG | -0.0623 |
| TTATCTTACGAGGACAGTCATT | -1.41 |
| TACTTGTAGTGGTCAATGCTGG | -0.574 |

target: ITFG2; assay: as above; details: shRNA

| Sequence | sensor-assay potency score (higher = more potent) |
| --- | --- |
| TACACAGACACCTTCCCGCTGG | -0.00421 |
| TAACGTATCGTTATCAACGTCT | 0.345 |
| ATCGTTATCAACGTCTCCGAGG | -1.09 |
| TTTGATGTTGCCAATTAGGTGA | -0.267 |
| TATCGTTATCAACGTCTCCGAG | -0.305 |
| TTATACACAGACACCTTCCCGC | 0.0194 |
| TTTTCATCCACTTGGAAGCGGA | -0.742 |
| TAGGTGAGTGGAGACATTCTTG | -0.555 |
| TTAACGTATCGTTATCAACGTC | -0.293 |
| TTTCTTGAGGGACACCAGCTGC | -0.971 |
| TAGATCTTCTGGTTGAAAGTGA | -0.00804 |
| TTGAGGGAGCACACTGTGGTGG | -0.228 |

target: ITGA2; assay: as above; details: shRNA

| Sequence | sensor-assay potency score (higher = more potent) |
| --- | --- |
| TTTCGTAGCACTTCGTCGCCCA | 0.484 |
| TTGCTTAGTAGGTCTGAACTTT | -0.177 |
| TAAACAGGTAGACTCTTCCTTC | 0.446 |
| TAGCACTTCGTCGCCCACCAGA | -1.01 |
| TAGGTCTGAACTTTGCACTGAA | -0.0543 |
| TAAATCTCCATAGCCATCCAAG | -1.12 |
| TTGCATATTGAATTGCTCCGAA | 0.0822 |
| TACTTCTGTCCCATCAACCGGC | 0.167 |
| TTGTCGGACATCTAGGACTAGA | -0.587 |
| TTCTGTTGGAATACTAGCGATT | -0.717 |
| TGAACTGTGATTTCTGTCCTGC | 0.82 |
| TTGACTGAGCGCTAACACCAGC | -1.15 |

target: ITGAM; assay: as above; details: shRNA

| Sequence | sensor-assay potency score (higher = more potent) |
| --- | --- |
| TTACACTCAAATACATTCCTTG | 0.424 |
| TTAAACAAGATCTCAGCTGTGC | 0.114 |
| TTGCTGTCCACGTCCACGGAGC | -1.3 |
| TTGATGTACCAGTCAAACGAGA | -0.909 |
| TCAGTGTCCAAGTTGAACCCAT | -0.0132 |
| TTGAACTCCATGATTGCCTTGA | 0.856 |
